The record followed here is PubChem BioAssay AID493185 (National Center for Advancing Translational Sciences (NCATS), 2011).

Unmarked numbers belong to inactive results. Activity calls are given as the source filed them. The call rests on the fitted dose curve; in most records, active means well fitted activation curve with a large enough effect; inconclusive means small, poorly fitted or top-dose-only effect; inactive means no such curve, though single readings can be large or run the other way.
Potency means the concentration at half of the fitted maximal effect.

A short description of the assay: Counterscreen for Identifying a Potential Treatment of Ataxia-Telangiectasia: Hit Validation. On activation: 0% is about no effect. As to conditions: cell-free AlphaLISA/AlphaScreen artifact counterscreen, PBS only, no cells; series mostly up to 76.9 µM; activation: at the top concentration. The text has this:
NIH Chemical Genomics Center [NCGC]
NIH Molecular Libraries Probe Centers Network [MLPCN]
Assay Submitter (PI): Wei Zheng and Yosef Shiloh
Ataxia-telangiectasia (A-T) is a devastating and progressive disease for which, there is no cure. Although A-T is a multisystem disease, it is stereotyped characterized by its neurological symptoms such as truncal ataxia, due to cerebellar cortical degeneration of the Purkinje and granule cells. Other symptoms of A-T are telangiectasias (dilated blood vessels), primary immunodeficiency, marked sensitivity to ionizing radiation (IR), chromosomal instability and predisposition to cancer.
The underlying genetic cause of A-T is null mutations in the ATM (A-T mutated) gene. ATM is a nuclear serine/threonine kinase that functions as a master regulator of the cellular responses to double strand breaks (DSBs) in the DNA. Upon activation by DSBs, ATM phosphorylates a plethora of downstream targets, including KAP-1 on […]. KAP-1 phosphorylation occurs shortly in response to DSBs and mediates global chromatin relaxation, which facilitates DSB repair. To screen for small molecules that will compensate for the loss of ATM in cells derived from A-T patients, we monitored KAP-1 phosphorylation as a readout for ATM-like activity using an AlphaLISA assay.
3. Library compounds, 23 nl, 76.7 - 0.61uM dilution series final concentration
4. Incubation, 60 min, 37C, 5% CO2, 95% humidity
6. Incubation, 30 min, 37C, 5% CO2, 95% humidity
7. Reagent, 1 ul, Premixed detection reagents and lysis buffer
8. Reagent, 1 ul, 0.6% Antifoam A
9. Incubation, 6 hr, 25C, 95% humidity
10. Readout, EnVision, EnVision plate reader. AlphaScreen 1536-well protocol
PBS was dispensed into medium-binding white solid-bottom tissue culture treated Kalypsys plates with a Multidrop dispenser. Detection reagent and lysis buffer was 3.75nM Rab-a-pKAP1 antibody bound to 75 ng/ul AlphaScreen SA donor bead, 3.75 nM Biot-M-a-KAP1 antibody bound to AlphaLISA protein A acceptor bead, 0.5x protease inhibitor cocktail and 0.25x PerkinElmer lysis buffer. EnVision protocol for 1536-well AlphaScreen read (30ms excitation, 100ms read), about 10 min/plate. This assay is similar to the primary screen but is without cells. It aims to identify artifacts of the assay platform and unspecific hits.
On the technique in general: Counterscreens check selectivity or assay interference.
`CC1CCCC(C)N1C(=O)COC(=O)Cc1ccc(Cl)cc1` (stereo not given): the “activation” value was 6.01%.

Consider `CCCCn1c2c(c(=N)c3ccccc31)CCC2`, for which the “activation” value was -16.4%.

With `COc1cccc(CN2CCN(Cc3cc(OC)c(OC)cc3OC)CC2)c1`, the “activation” value is -0.752%.

In the case of `C=C1CCC[C@]2(C)C[C@H]3OC(=O)C(CN4CCCCC4CO)[C@H]3CC12` (stereo not given in full), the “activation” value was -2.46%.

Turning to `COc1cccc(CNC(=O)C(CC(C)C)NC(=O)c2ccccc2C)c1` (stereo not given), the “activation” value was 0%.

Consider `COC(=O)c1ccc2[nH]c3cccc(/C(=C/c4ccccc4)c4ccccc4)c3c2c1`, for which the “activation” value is 4.92%.

On to `COc1ccc(N(C)S(=O)(=O)c2cccc(C(=O)OCC(=O)NCc3ccccc3OC)c2)cc1`, for which the “activation” value is -12.8%.

Regarding `Nc1ccc2ncccc2c1`, the “activation” value is 9.02%.

Consider `C=Cc1c(C)c2cc3[nH]c(cc4nc(cc5nc(cc1[nH]2)C(C)=C5CCC(=O)O)C(CCC(=O)O)=C4C)c(C)c3C=C`, for which the Potency is 29.2 µM (active).

Take `CN1C[C@@H]2C(c3ccccc3)C3(c4ccccc4)CC2(C3)[C@H]1c1ccccc1` (stereo not given in full): the “activation” value was -6.92%.

Turning to `CCS(=O)(=O)N1Cc2ccccc2CC1C(=O)Nc1cccc(OC)c1` (stereo not given), the “activation” value is -15.4%.

`CCN(CC)c1ccc2cc(-c3nc4ccccc4[nH]3)c(=O)oc2c1`: the Potency was 4.63 µM (active).

`CN(C)C(=O)c1nc2ccc(Cl)cn2c1CNCc1cccc(OC(F)(F)F)c1`: the “activation” value was -11.3%.

With `O=S(=O)(C/C(=C/CO)S(=O)(=O)c1ccccc1)c1ccccc1`, the “activation” value is -12.8%.

In the case of `Fc1ccc(C2N(c3ccccc3)C(=S)N3CCCN23)cc1` (stereo not given), the “activation” value is -1.54%.

For the compound `N=c1ccn(Cc2ccc([N+](=O)[O-])cc2)cc1`, the “activation” value was -6.15%.

On to `CCOc1cc(/C=C/c2nc3ccccc3c(=O)[nH]2)ccc1O`, for which the “activation” value is 3.08%.

On to `Oc1ccc(-c2nccc(-c3ccc(F)cc3)n2)cc1`, for which the “activation” value was -7.52%.

Take `CC1CCCC(C)N1CCCNC(=O)Cn1ncc2c3ccccc3n(C)c2c1=O` (stereo not given): the “activation” value is 12.8%.

`Cc1ccnc(NC(=O)c2ccccc2NC(=O)c2ccccc2)c1`: the “activation” value is 0%.

Turning to `COC(=O)c1ccncc1C(=O)Nc1ccc(Oc2ncc(C(F)(F)F)cc2Cl)cc1`, the “activation” value is -5.74%.

Take `Cc1cc2c(c(=O)o1)C(CCC1CCCCC1)C(C#N)=C(N)O2` (stereo not given): the “activation” value was -17.7%.

As to `CC(C)NC(=O)c1ccc(COc2ccc(C(C)(C)C)cc2)o1`, the “activation” value was 10.7%.

Take `CCOC(=O)Cc1csc(NC(=O)CSc2nnc(C(C)C)n2C)n1`: the “activation” value was -24.6%.

As to `O=C(CCCC(=O)N1CCCC1)N1CCCC1`, the “activation” value was -23.8%.

On to `Cc1ccc(OCC(=O)N(Cc2cccs2)C2CCS(=O)(=O)C2)cc1C` (stereo not given), for which the “activation” value is 0.752%.

`CN(CCc1ccccn1)C(=O)c1cc(COc2ccc(F)cc2F)on1`: the “activation” value was 5.26%.

With `CCn1c(=NC(=O)CN2C(=O)CCC2=O)sc2c(OC)ccc(OC)c21`, the “activation” value was -5.74%.

Take `COc1ccccc1S(=O)(=O)Nc1ccc(-c2nnc3n2CCCCC3)cc1`: the “activation” value is -2.46%.

In the case of `Cn1cc(/C=N/NC(N)=S)c2ccccc21`, the “activation” value was -17.2%.

For `OC(CN1CCCCC1)Cn1c2ccc(Cl)cc2c2cc(Cl)ccc21` (stereo not given), the “activation” value is -8.2%.

Consider `CCOC(=O)Cn1c(-c2ccccc2)cc(SC)c(C#N)c1=O`, for which the “activation” value is 11.5%.

Consider `O=C(C(c1ccccc1)c1ccccc1)N1CC[C@@]2(O)CCCC[C@H]2C1`, for which the “activation” value is -23.1%.

With `CCCc1nn(C)c(C(=O)Nc2ccc(C(C)(C)C)cc2)c1Cl`, the “activation” value was 7.69%.

As for `CCn1c(N2CCN(CC(=O)c3c[nH]c4ccccc34)CC2)nc2c1c(=O)[nH]c(=O)n2C`, the “activation” value is 14.3%.

As to `CCOc1ccc(NC2=CC(=O)CCC2)cc1`, the “activation” value was -2.46%.

On to `CC(C)CN(CC(C)C)C(=O)c1cc2c(=O)n3ccccc3nc2s1`, for which the “activation” value was 38.5%.

Take `COc1ccccc1C(=O)NC(=O)Nc1cccc(Cl)c1`: the “activation” value is 1.64%.

`O=C(CSc1nnc(CNC(=O)c2ccccc2)o1)NCCc1ccccc1`: the “activation” value was 1.5%.

As to `CCc1oc(C(=O)OC)cc1CSC(=N)N`, the “activation” value was -1.54%.
